Source: PubChem BioAssay (several laboratories)
hDAT+cocaine: changed hDAT dopamine uptake under cocaine IC80, either direction, primary screen, cocaine antagonist project, cell-based, LLC-PK1 hDAT, [14C]-dopamine uptake, MLSMR | Sodium-dependent dopamine transporter (Homo sapiens), Q01959 | LLC-PK1 hDAT cells, [14C]-dopamine uptake with cocaine IC80; actives deviate in either direction | B-score at 10 µM | 110,000 compounds, 1.3% hits;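 active = Z score or B-score, a plate-position-corrected score, falls beyond the plate's 99.7% confidence bounds, in either direction; inactive = both scores lie inside the 99.7% bounds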;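 also: scored against the spread of the other compound wells on the same plate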
PLAP act: PLAP enzyme activators, biochemical, luminescence, HTS; Alkaline phosphatase, placental type (Homo sapiens), P05187; purified PLAP enzyme, luminescent substrate read-out; hits give high values; activation fold at 20 µM; 96,000 compounds, 1.2% hits; in the data active = activation fold above about 2
PostGolgi yeast: phenotypic screen on post-Golgi transport, primary screen; post-Golgi transport phenotypic cell assay; inhibition, % at 10 µM; 98,000 compounds, 0.9% hits; AID 739, 2007;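 also: yeast cells grown in 1536-well plates; yeast grown about 18 h at 30C before absorbance read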
Cav32 inh: Cav3.2 calcium influx blockers – cell-based, Fluo-4 calcium fluorescence, FDSS, MLSMR library, primary screen; Voltage-dependent T-type calcium channel subunit alpha-1H (Homo sapiens), O95180; Cav3.2-expressing cells; hits give low values; B-score at 10 µM; 100,000 compounds, 4% hits;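 active = single-dose well whose peak fluorescence ratio is a statistical outlier from its plate by either plate-standardised score or position-corrected B-score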
PostGolgi ctrl: growth inhibition of yeast control strain, primary screen, counter-screen for post-Golgi transport modulator project; efflux-deficient yeast background strain, growth absorbance A615, 16 h; inhibition, % at 10 µM; 98,000 compounds, 5% hits; AID 738, 2007
D1 mod: D1 CRE-luciferase signal change, two-sided – cell-based, HEK293 D1, dopamine EC30, D1 allosteric modulator project, primary screen | D(1A) dopamine receptor (Homo sapiens), P21728 | dopamine EC30 potentiation; actives deviate in either direction | B-score at 10 µM | 58,000 compounds, 5.9% hits;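 active = luminescence count or its row- and column-corrected plate score outside the 99.7% band of the plate's sample wells, on either side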
Active calls of the source: *; . = no result given. Only some compounds are listed: those with a hit (about 12% of all), similar ones and a draw of the others. Rule as the data show it, unless noted: active = inhibition above about 30%; inactive = the rest.

SMILES | hDAT+cocaine | PLAP act | PostGolgi yeast | Cav32 inh | PostGolgi ctrl | D1 mod
O=C(Nc1ccccc1)c1ccc(NC2CCCCC2)c(S(=O)(=O)N2CCOCC2)c1 | 0.81 | 2.1* | -1 | -2.6 | 28 | .
COC(=O)c1cccc(C23CC4(C2)[C@H](CN(Cc2cccnc2)[C@@H]4c2ccccc2)C3c2ccccc2)c1 (stereo partly drawn) | -0.32 | . | . | 0.38 | . | .
CN(C)c1ccc(C(c2nnnn2CCOC(=O)Nc2ccc(Cl)cc2)N2CCOCC2)cc1 (stereo not drawn) | 0.7 | 1.8 | -1 | -4.1* | 34* | -0.82
COc1ccc(S(=O)(=O)N2CCC(C(=O)N3CCc4ccccc4C3)CC2)cc1C | 1.3 | 1.4 | 16 | -5* | 16 | .
CCN(CC)c1nc2ccccc2nc1C(C#N)C(=O)NCCc1ccccc1 (stereo not drawn) | -0.5 | 1 | 2 | -3.7 | 33* | 0.019
Clc1ccc(-c2cn3nc4c(nc3n2)CCCC4)cc1 | -0.25 | 1 | 4 | -1.4 | 12 | .
COc1ccccc1C(=O)OCc1c(F)cccc1Cl | -0.13 | 0.9 | 0 | -1.9* | 14 | .
Cc1cc(NC(=O)C2CCCN(S(=O)(=O)c3c(C)noc3C)C2)n[nH]1 (stereo not drawn) | 0.37 | 0.8 | 12 | 0.052 | 0 | 0.51
O=C(Nc1ccc(Cl)c(Cl)c1)OCCNC(=O)c1cccc(Cl)c1 | -0.77 | 1 | 3 | -0.27 | 9 | .
CCOC(=O)N1CCN(S(=O)(=O)c2cc(Cl)c(OC)cc2Cl)CC1 | 1.6* | . | . | 0.35 | . | 0.94
COCCCn1c(Cc2csc(Nc3cccc(Cl)c3)n2)nnc1SCC(=O)OC | -1 | 2* | -6 | -0.23 | -3 | 0.71
CC(=O)c1c(C)nn(CC(O)COc2ccc3c(c2)CCC3)c1C (stereo not drawn) | 15* | 1.1 | -6 | 0.65 | 15 | -1
COc1cccc(NC(=O)CSc2nnc(-c3cc(C)n(-c4ccccc4)c3C)o2)c1 | 0.067 | 1.3 | -13 | -3.6* | 14 | -2.9
CCCCOc1ccc(NC(=O)CSc2nnnn2C)cc1 | -0.21 | 0.9 | -5 | 0.81 | 29 | -0.12
C/C(=N\O)c1ccc2c3ccccc3n(C)c2c1 | -0.72 | 0.9 | -4 | -0.84 | 31* | -0.35
O=C(OCC(=O)N1CCN(C(=O)c2ccco2)CC1)c1cn(-c2ccccc2)nc1-c1ccccc1 | 4.4* | 1.6 | 48* | -2.5 | 101* | 0.063
C=CCn1c(N)cc(=O)nc1SC(C)C(=O)Nc1cccc2ccccc12 (stereo not drawn) | -0.24 | . | . | 0.48 | . | .
CN(C)S(=O)(=O)c1ccc(C(=O)Nc2ccccn2)cc1 | 0.22 | 0.8 | 8 | -0.97 | 5 | -0.051
C=CCSc1nnc(NC(=O)c2nc(SCC)ncc2Cl)s1 | -0.23 | 1 | 7 | -0.011 | 33* | .
COc1cc(C2NC(C(=O)O)CS2)ccc1OCc1ccccc1C#N (stereo not drawn) | 0.57 | 2.1* | -8 | 0.16 | 9 | -2.8*
COc1ccc(N2C(=O)[C@@H]3Cc4ccccc4CN3C2=O)cc1 | -0.082 | 0.9 | 0 | -0.76 | 13 | 0.76
CN(C)c1ccc(C(=O)C(O)c2ccc(C(C)(C)C)cc2)cc1 (stereo not drawn) | -0.04 | 1.1 | 1 | 0.3 | 0 | 0.81
COc1cccc(CNS(=O)(=O)c2cn(C)cn2)c1 | . | 1 | 0 | . | -2 | -1.1
Clc1ccc(OCc2nnc(SCCN3CCCCC3)n2Cc2ccco2)cc1 | 3.3* | 1.7 | -1 | 0.15 | -5 | -2
CN1CCN(CC(O)COc2ccc(OCC(O)CN3CCN(C)CC3)cc2)CC1 (stereo not drawn) | 0.03 | . | . | 1.3 | . | -1
O=C(Cc1cccs1)NCCn1ccc2ccccc21 | -0.096 | 0.9 | -6 | -0.94 | 36* | 0.034
Cc1ccc(NC(=O)Cc2ccc(F)cc2)cc1 | 0.076 | 1.1 | -3 | 0.32 | 19 | .
Cc1cc(C)c2c(-n3cccc3)c(C(=O)NNS(=O)(=O)c3ccc(Br)cc3)sc2n1 | 0.84 | 1.3 | 7 | -4.7* | 30 | .
CCOC(=O)c1cc2c(=O)n3cccc(C)c3nc2n(CC2CCCO2)c1=NC(C)=O (stereo not drawn) | 1.5 | . | . | 5.1* | . | 1.6
N#CCCn1cc(/C=N/O)c(-c2ccc(-c3ccccc3)cc2)n1 | 0.012 | 0.9 | 1 | -0.44 | 9 | 0.31
